Assay results from PubChem BioAssay (EPA / NIEHS).
Activity calls are given as the source filed them. Rule for the calls: active = hit-call score of the fitted dose curve at least 0.9, where 1 is the maximum; inactive = score below 0.9.

Read-out: ABC Transporter (ABCB1), ABCB1 (gene 5243)
Experiment: LTEA_HepaRG_ABCB1: Life Technologies and Expression Analysis (LTEA) Assay for ABC Transporter (ABCB1) using HepaRG (AID 2283460)
Details: mRNA level, 48 h; actives raise or lower the signal
Method: LTEA_HepaRG is a cell based, multiplexed-readout assay that uses HepaRG, a human liver cell line, with measurements taken at 48 hours after chemical dosing on a 96-well plate.LTEA_HepaRG_ABCB1 is one of 102 assay component(s) measured in the LTEA HepaRG cell culture assay. It is a marker of Steatosis/NR mediated transport.Data from the assay component LTEA_HepaRG_ABCB1 was analyzed into 1 endpoint. This assay endpoint, LTEA_HepaRG_ABCB1, was analyzed with bidirectional fitting relative to DMSO as the negative control and baseline of activity. Using a type of inducible reporter, measures of mRNA induction for gain or loss-of-signal activity can be used to understand regulation of transcription factor activity. To generalize the intended target to other relatable targets, this assay endpoint is annotated to the transporter intended target family, where the subfamily is ABC transporter.
A total of 1060 chemcials from the ToxCast library were tested in eight-point concentration-response experiments. Cell culture and cytotoxicity assays were conducted at Thermo Fisher Scientific's Custom Services facility (Madison, WI). A single lot of human HepaRG cells (Thermo Fisher Scientific, Frederick, MD) was used for the cell culture experiments. 96-well format collagen type I coated plates of human HepaRG cells were prepared using established methods. Briefly, cryopreserved HepaRG cells were thawed, plated at a density of approximately 100,000 cells/well in HepaRG Thaw, Plate, and General Purpose media (HPRG770, Thermo Fisher Scientific), and incubated for 48 hours. 0.5% DMSO was selected as vehicle control to balance the requisite need of DMSO in HepaRG cultures to maintain differentiation (for example, baseline metabolism, proportions of hepatocytes vs. cholangiocytes), while enabling further hepatic receptor pathway activation (for example, PXR and CAR) in response to chemical exposure. 48 hours after plating, the culture medium was replaced with HepaRG Serum-Free Incudtion Media. Cells were exposed to each test chemical in duplicate and maintained in CO2 incubators for another 48 hours. Chemical plates were thawed to room temperature and 200x concentrations of treatment groups were prepared. 8-point conentration-reponse curves were made with the highest exposure at 100 uM, followed by half-log dilutions, all in 0.5% DMSO. Each test plate contained variouse controls, induction positive controls (1mM phenobarbital), cytotoxicity positive controls ([…] aflatoxin B1), vehicle controls (0.5% DMSO), and total lysis controls (0.5% DMSO). Cell morphology images were taken using an Essen IncuCyte FLR automated microscope, with six 96-well plates imaged in about 24 minutes. Images were captured and exported and JPEG files. Spent culture media was transfered to black-well plates for the LDH assay, and remaining media was sorted at -80 C for later use. Cells were treated with RLT buffer and frozen until shipped for gene expression analysis. Total RNA was isolated from the cell suspension in 75 uL of Buffer RLT (Qiagen, Germantown, MD 20874) by Quintiles/Expression Analysis (Durham, NC) using a custom isolation procedure. Total RNA from each plate well was transferred to a preamplification plate. Fluidigm's 96.96 Dynamic ArrayTM (Fluidigm, Amsterdam, the Netherlands) technology was used for gene expression analyses by quantitative reverse transcription polymerase chain reaction (qRT-PCR, performed by Quintiles/Expression Analysis, Durham, NC)89. Standard TaqManTM Assays (Applied Biosystems/ThermoFisher Scientific, Foster City, CA) were used to assess the expression of 93 genes selected based on their selectivity and sensitivity to important hepatic receptors known to be modulated by environmental chemicals; importance in human hepatocyte functionality; and hepatotoxicity. […]

| SMILES | outcome | AC50 |
| --- | --- | --- |
| c1ccc(C[n+]2cccc3ccccc32)cc1 | inactive | – |
| CC/C(=C(/CC)c1ccc(O)cc1)c1ccc(O)cc1 | – | 82.2 µM (active) |
| O=CCCCC=O | inactive | – |
| CCCCCCCCN(C)CCCCCCCC | inactive | – |
| Cc1ncc(CO)c(CO)c1O | inactive | – |
| Cc1c2ccccc2c(C)c2c1ccc1ccccc12 | inactive | – |
| CCCCCCCCCC(=O)O | inactive | – |
| COc1ccc2cc(S(=O)(=O)N[C@H](CC(=O)N[C@H](Cc3ccc(CN4[C@H](C)CCC[C@@H]4C)cc3)C(=O)N(C)C(C)C)c3ccc4c(c3)OCO4)ccc2c1 | – | 23.1 µM (active) |
| CC(C)(C)c1csc(-c2cc3cc(OCc4ccccc4CC(=O)O)ccc3o2)n1 | – | 79 µM (active) |
| O=c1[nH]sc2ccccc12 | inactive | – |
| O=C=NCCCCCCN=C=O | inactive | – |
| c1ccc2ccccc2c1 | inactive | – |
| CCCC(=O)OCCC(C)C | inactive | – |
| CC(C)(c1cc(Br)c(O)c(Br)c1)c1cc(Br)c(O)c(Br)c1 | inactive | – |
| Cc1cc(F)ccc1-c1cc(N2CC[C@@H](O)[C@H]2CO)ncc1N(C)C(=O)C(C)(C)c1cc(C(F)(F)F)cc(C(F)(F)F)c1 | – | 10.3 µM (active) |
| CN(C)c1ccc(C(=C2C=CC(=[N+](C)C)C=C2)c2ccc(N(C)C)cc2)cc1 | – | 12.9 µM (active) |
| OCCO | inactive | – |
| O=C(O)c1ccccc1-n1cc(C(=O)O)c(=O)c2cc(Nc3c(F)cc(F)cc3Cl)c(Cl)cc21 | – | 15.5 µM (active) |
| c1ccc2n[nH]nc2c1 | inactive | – |
| CC1=CC(=O)/C(=C(/C)O)C(=O)O1 | inactive | – |

| SMILES | outcome | AC50 |
| --- | --- | --- |
| O=C1CCC(C2CCCCC2)CC1 | inactive | – |
| CN(C)C(=O)C1(N2CCCCC2)CCN(CC[C@@]2(c3ccc(Cl)c(Cl)c3)CN(C(=O)c3ccccc3)CCO2)CC1 | – | 23.4 µM (active) |
| CC(C)(O)c1ccc(CNC(=O)c2cccnc2Oc2ccc3nonc3c2)cc1 | – | 50 µM (active) |
| CCN(CC)C(=O)c1cc(S(=O)(=O)Cc2ccccc2)c(N2CCC(c3ccccc3)CC2)cc1N(CC)CCN(C)C | – | 35.1 µM (active) |
| CC(O)CC(C)(C)O (stereo not given) | inactive | – |
| Clc1cc(Cl)c2c(c1)N=C1CCCCCN1C2 | inactive | – |
| CCCCOC(=O)c1ccc(O)cc1 | inactive | – |
| O=C(Nc1ccc(Cl)cc1)Nc1ccc(Cl)c(Cl)c1 | – | 18.9 µM (active) |
| C[C@]12CC[C@@H]3c4ccc(O)cc4CC[C@H]3[C@@H]1CCC2=O | – | 14.4 µM (active) |
| CCCOC(=O)c1cc(O)c(O)c(O)c1 | – | 4.06 µM (active) |
| Cc1cn([C@H]2C[C@H](N=[N+]=[N-])[C@@H](CO)O2)c(=O)[nH]c1=O | inactive | – |
| CC1(C)NC(=O)N(c2ccc([N+](=O)[O-])c(C(F)(F)F)c2)C1=O | – | 50 µM (active) |
| OC12N=C(c3ccccc3)SC1Cc1cc(Cl)ccc12 (stereo not given) | – | 17 µM (active) |
| CCOC(=O)O[C@H](C)OC(=O)c1ccc2c(c1)cc(C(=O)NC1CCN(C(C)C)CC1)n2Cc1cc(-c2ccc(Cl)s2)on1 | inactive | – |
| O=C(O)Cc1cc(I)c(Oc2ccc(O)c(I)c2)c(I)c1 | inactive | – |
| CCCCCCCCOC(=O)c1cc(O)c(O)c(O)c1 | inactive | – |
| CCCCCCCC[Si](OCC)(OCC)OCC | inactive | – |
| CC[C@H](NC(=O)c1cc(F)ccc1NS(=O)(=O)c1cccc2cccnc12)c1ccccc1 | – | 1.34 µM (active) |
| O=C(OCCCCCCOC(=O)c1ccccc1)c1ccccc1 | inactive | – |
| CCCCCc1ccc(N)cc1 | inactive | – |
